# “And” between values parts separate entries of the source, which are not always exact repeats. Equal values may be shown once. Hit rate of the full screen: of about 350,000 compounds, about 31,000 (8.9%) were called active. Not shown: some 15% with an inconclusive outcome. The call rests on the fitted dose curve; in most records, active means well fitted inhibition curve with a large enough effect; inconclusive means small, poorly fitted or top-dose-only effect; inactive means no such curve, though single readings can be large or run the other way. Shown is part of a subset that was picked to be rich in actives. More than one record can exist for a structure, and the calls need not agree.
# Molecular target: Histone-lysine N-methyltransferase EHMT2 (Homo sapiens) (UniProt Q96KQ7)
# Sequence (Q96KQ7 913-1193 limits assumed): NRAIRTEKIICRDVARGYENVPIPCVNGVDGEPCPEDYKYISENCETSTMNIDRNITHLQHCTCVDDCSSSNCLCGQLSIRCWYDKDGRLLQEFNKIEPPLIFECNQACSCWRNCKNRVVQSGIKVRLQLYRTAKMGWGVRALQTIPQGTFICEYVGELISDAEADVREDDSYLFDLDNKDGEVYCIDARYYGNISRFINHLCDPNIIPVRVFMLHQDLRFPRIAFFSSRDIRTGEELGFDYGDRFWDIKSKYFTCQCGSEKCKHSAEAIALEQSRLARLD
# Experiment: qHTS Assay for Inhibitors of Histone Lysine Methyltransferase G9a; further: nearly all actives have a fitted effect of over 75% in size
# Conditions: G9a H3K9 monomethylation, AlphaScreen, 2 h; series mostly up to 102 µM; activity, negative = inhibition: at the top concentration
# How it was run: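 Signal arises when biotinylated H3K9 peptide, once monomethylated, bridges streptavidin donor and antibody-captured acceptor beads. Enzyme at 20 nM was preincubated 15 min with test compounds; peptide 500 nM and SAM 20 uM then reacted for 2 h.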
# On the % scale 0 is the no-effect control and ±100 the full control effect; potency means the concentration at half of the fitted maximal effect.
SMILES,"activity, negative = inhibition",Potency
CCCC(C)n1[nH]c(=O)c2c1NC(=O)CSC2c1ccc(OC)c(OC)c1 (stereo not drawn),16.5% [at 59 µM] (inactive),
COC(=O)C1=C(c2ccccc2OCc2ccccc2)C[C@@H]2CC[C@H]1N2C(=O)NCc1ccc(OC)cc1,-7.46% [at 2.33 µM] (inactive),
CCCCC/C=C\C/C=C\C/C=C\C/C=C\CCCCCC(=O)NCCO,,inactive and 12.6 µM (active)
COc1ccc(-c2nn(CCC#N)cc2C(=O)Nc2ccc(C(C)=O)cc2)cc1,38.3% (inactive),
Cc1ccccc1NC(=O)COC(=O)c1cc(C)n(C2CC2)c1C,-5.25% [at 59 µM] (inactive),
Fc1cccc(F)c1CN1CCN(Cc2c(F)cccc2F)CC1,-4.67% [at 59 µM] (inactive),
CN(c1ccccc1)c1ccc([N+](=O)[O-])c2nonc12,,15.8 µM (active)
CCN1C(=O)C(=Cc2c(C)n(CC(=O)NCC3CCCO3)c3ccccc23)C(=O)N(CC)C1=S (stereo not drawn),,39.8 µM (active)
O=C1NC(=O)C(C/C=C/c2ccccc2)C(=O)N1,,25.1 µM (active)
CCOC(=O)c1ncn2c1[C@@H]1CCCN1C(=O)c1cc(OC)ccc1-2,inactive,
CC(C)(C)[C@]1(O)C[C@@H]2OC(=O)C[C@@]23C(=O)O[C@@H]2OC(=O)[C@H](O)[C@]213,9.37% (inactive),
O=C(CCN1CCCCC1)NCC(=O)Nc1ccc(Br)cc1C(=O)c1ccccc1,-0.343% [at 59 µM] (inactive),
CCCCC(=O)N/N=C/c1c(O)n(CCC2=CCCCC2)c(=O)[nH]c1=O,-31.3% (inactive),
CSc1nc2ccc(C)cc2c(=O)n1-c1cccnc1,9.7% (inactive),
C=CCN1CCC23c4c5ccc(O)c4O[C@H]2C(=O)CC[C@@]3(O)C1C5 (stereo partly drawn),,inactive and 31.6 µM (active)
O=c1c2ccccc2nc(-c2ccco2)n1-c1ccc(Br)cn1,11% [at 59 µM] (inactive),
OC1/C(=C/c2ccc(C(F)(F)F)cc2)N2CCC1CC2 (stereo not drawn),2.96% (inactive),
COC(=O)N1C(c2ccccc2)C1c1ccccc1 (stereo not drawn),35.5% (inactive),
CN1CCN(/N=C/c2c[nH]c3ccccc23)CC1,-6.44% (inactive),
O=C(Nc1ccc(Cl)cc1C(=O)c1ccccc1)c1cc(Cl)cc(Cl)c1,-10.5% [at 59 µM] (inactive),
COc1cc(C(=S)N2CCOCC2)ccc1O,-4.38% [at 12.7 µM] (inactive),20 µM (active)
COC(=O)C(O)(c1ccc(NC(=O)c2ccco2)c(OC)c1)C(F)(F)F (stereo not drawn),-1.81% (inactive),
C=CCN1CCC2(C)c3cc(O)ccc3CC1[C@@H]2C (stereo partly drawn),35.6% [at 59 µM] (inactive),
CC1C2Cn3c(nc4ccccc43)C1N(C)O2 (stereo not drawn),11.2% [at 12.7 µM] (inactive),
c1ccc(CCCCN2CCC(c3ccccc3)CC2)cc1,9.12% [at 59 µM] (inactive),
O=C(N/N=C/c1c(O)n(C2CC2)c(=S)[nH]c1=O)c1ccccc1,-6.95% (inactive),

SMILES,"activity, negative = inhibition",Potency
c1ccc2sc(C3CCCNC3)nc2c1 (stereo not drawn),,44.7 µM (active)
CN(C)C(=O)Oc1ccc2c(c1)O/C(=C\c1ccccc1)C2=O,-35.3% (inactive),
CCN1CCN(C(=O)Cc2coc3cc(C)cc(C)c23)CC1,-6.19% [at 59 µM] (inactive),
CCC(C)C(=O)O[C@@H]1C[C@@]2(C)C(c3ccoc3)OC(=O)CC23OC2(C)O[C@@]14[C@@]1(C)C(CC(=O)OC)C5(C)CC1(O)C(O)(C5OC(=O)C1(C)OC1C)C(OC(C)=O)[C@@]34O2 (stereo partly drawn),-36.9% [at 2.33 µM] (inactive),
O=C(O)C1CSC(c2cccnc2)N1 (stereo not drawn),,3.55 µM (active)
c1csc(CN2CCCC3(CCNCC3)C2)n1,7.82% [at 12.7 µM] (inactive),
O=C(O)C1C2CCC(O2)C1C(=O)O (stereo not drawn),48.4% [at 12.7 µM] (inactive),
CC(=O)NBr,inactive,
CCc1nnc(NS(=O)(=O)c2ccc(N=Cc3c(O)n(-c4ccccc4)c(=O)[nH]c3=O)cc2)s1,-36.3% (inactive),
CC(C)n1c(=O)c(C=Nc2ccc(Br)cc2)c(O)n(Cc2ccco2)c1=O,1.83% [at 59 µM] (inactive),
CCCCCCCCc1[se]c2ccccc2c1Br,23.6% (inactive),
COc1ccc(-n2c(-c3ccccc3)nc3ccccc3c2=O)cc1,-4.54% (inactive),
CC(=O)OC1C2CCC3C1(CC(O)[C@@]1(O)[C@@H](CC(O)C1(C)C)[C@]3(C)O)C[C@@]2(C)O (stereo partly drawn),-31.5% [at 2.33 µM] (inactive),
Cc1nnc(NC(=O)c2cccn(Cc3cccc(F)c3)c2=O)s1,12.5% [at 59 µM] (inactive),
c1ccc2sc(SNC3CCCCC3)nc2c1,,1.78 µM (active)
Cc1cccc(OP(=O)(Oc2cccc(C)c2)OC(c2ccccc2)C(F)(F)F)c1 (stereo not drawn),170% (inactive),
CCOc1cccc(=NC2CCCCC2)c2c(C)[nH]c(C)c12,40.3% [at 12.7 µM] (inactive),
COC(=O)C1=C(c2ccc(Cl)c(C(F)(F)F)c2)C[C@@H]2CC[C@H]1N2C(=O)NC1CC1,7.94% [at 0.501 µM] (inactive),
c1ccc2c(c1)[I+]c1ccccc1-2,-19.1% [at 12.7 µM] (inactive),
O=C(CCCn1c(=O)[nH]c2cc(Cl)ccc2c1=O)N1CCC2(CC1)OCCO2,-2.1% (inactive),
Cn1cc(C(=O)OCC(=O)N2CCCC2)c2ccccc21,17.1% [at 12.7 µM] (inactive),
O=C(COC(=O)Cc1ccccc1)Nc1ccc(F)cc1,7.02% (inactive),
N#CC1=C(N)Oc2c(c(=O)oc3ccccc23)C1c1ccccc1OC(=O)c1cccs1 (stereo not drawn),-9.96% (inactive),
CC[N+]1(CCOC(=O)C(O)(c2ccccc2)c2ccccc2)CCCCC1,-33.9% [at 12.7 µM] (inactive),
CNC(=O)N(C)c1nnc(C(C)(C)C)s1,-1.28% [at 12.7 µM] (inactive),
CNP1(NC)=Nc2nn(-c3ccccc3)c(N)c2C(c2ccccc2)=N1,1.22% [at 59 µM] (inactive),

# From PubChem BioAssay AID504332 (National Center for Advancing Translational Sciences (NCATS), 2011)
